Measured values taken from PubChem BioAssay (EPA / NIEHS).
The source made the active and inactive calls. How the source made its calls: active means hit-call score of the fitted dose curve at least 0.9, where 1 is the maximum; inactive means score below 0.9.

Assays:
[1] = APR_HepG2_CellCycleArrest_24hr: Apredica 24-hour HepG2 Assay for Cell Cycle Arrest (AID 2282905); details: imaging, actives raise or lower the signal;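 further: cell cycle arrest scored as ratio of 2N to 4N nuclear DNA content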
In short: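 Cell cycle arrest is scored from nuclear DNA content measured by high-content imaging of Hoechst 33342-stained HepG2 cells following 24-hour treatment at ten concentrations up to 200 uM, with DMSO as baseline.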

[2] = APR_HepG2_NuclearSize_24hr: Apredica 24-hour HepG2 Assay for Nuclear Size (AID 2282907); details: high-content imaging, actives raise or lower the signal
In short: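 Compounds in DMSO (final 0.5%) were added to human HepG2 hepatoma cells at ten concentrations up to 200 uM for 24 hr. Fixed nuclei were stained with Hoechst 33342, and nuclear diameter was quantified from automated images.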

[3] = APR_HepG2_CellLoss_24hr: Apredica 24-hour HepG2 Assay for Cell Loss (AID 2282908); details: high-content imaging;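 on AC50: fit in both directions so a hit may be cell loss or gain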
In short: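 Cell number is quantified by fluorescence imaging of Hoechst 33342-stained nuclei following dosing at 0.39–200 uM in 0.5% DMSO. Curves are fitted in both directions from the DMSO baseline.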

[4] = APR_HepG2_MicrotubuleCSK_24hr: Apredica 24-hour HepG2 Assay for Microtubule CSK Stabilty (AID 2282909); details: HepG2 microtubule cytoskeleton imaging, actives raise or lower the signal
In short: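 Steps: dose HepG2 for 24 h (0.39–200 uM, 0.5% DMSO); fix 30 min in 3.7% formaldehyde at room temperature; permeabilize; stain alpha-tubulin 60 min; image microtubule cytoskeleton at 20x. Signal change fitted in both directions relative to DMSO.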

[5] = APR_HepG2_MitoticArrest_24hr: Apredica 24-hour HepG2 Assay for Mitotic Arrest (AID 2282910); details: high-content imaging, actives raise or lower the signal
In short: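 HepG2 cells, 24 h exposure at 0.39-200 uM (10 concentrations, duplicate, 0.5% DMSO). Fixed, stained for phospho-histone H3 with Hoechst; imaged by high-content microscopy, bidirectional fit versus DMSO.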

[6] = APR_HepG2_MitoMembPot_24hr: Apredica 24-hour HepG2 Assay for Mitochondrial Membrane Potential (AID 2282911); details: imaging, actives raise or lower the signal
In short: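 HepG2, 24 hr dosing, 10 concentrations 0.39–200 uM, 0.5% DMSO final. Live-cell MitoTracker Red CMXRos 250 nM 30 min, then 3.7% formaldehyde fix. HCS fluorescence imaging, 20x; bidirectional fit vs DMSO baseline.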

[7] = APR_HepG2_MitoMass_24hr: Apredica 24-hour HepG2 Assay for Mitochondrial Mass (AID 2282912); details: high-content imaging, actives raise or lower the signal
In short: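 The liver line HepG2 was dosed in duplicate across a 0.39–200 uM series, with final DMSO held at 0.5% v/v, and harvested at 24 hr. High-content imaging measured mitochondrial dye staining.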

[8] = APR_HepG2_p53Act_24hr: Apredica 24-hour HepG2 Assay for p53 Activation (AID 2282913); details: high-content imaging, actives raise or lower the signal;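 further: p53 protein immunofluorescence averaged per cell in HepG2 with Hoechst nuclei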
In short: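 Read-out: Cy5 immunofluorescence for p53 in fixed, permeabilized HepG2, imaged by HCS with Hoechst-defined nuclei. Dosing was 24 hr at 0.39–200 uM in 0.5% DMSO. Curves were fitted bidirectionally relative to DMSO.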

[9] = APR_HepG2_CellCycleArrest_72hr: Apredica 72-hour HepG2 Assay for Cell Cycle Arrest (AID 2282914); details: high-content imaging, actives raise or lower the signal
In short: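 HepG2, 72 hr exposure, 10-point 0.39–200 uM, duplicate, 0.5% DMSO final. Fix 3.7% formaldehyde 30 min RT, Triton X-100 0.5%, Hoechst 33342 2 ug/mL. ArrayScan 20x, six fields/well; DNA content per nucleus; bidirectional fit vs DMSO.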

[10] = APR_HepG2_CellLoss_72hr: Apredica 72-hour HepG2 Assay for Cell Loss (AID 2282915); details: high-content imaging
In short: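 HepG2 cells exposed 72 h to compound at 0.39–200 uM (10 concentrations, duplicate) in 0.5% DMSO. Fixed with 3.7% formaldehyde and Hoechst 33342-stained. Imaged at 20x; nuclear count gives cell number, fitted bidirectionally versus DMSO.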

Measured: AC50

COc1cccc(-c2ccc(/C=C\CN3CCCCCC3)cc2Cl)c1
active: [1] 87.1 µM | [2] 59.5 µM | [3] 74.8 µM | [5] 28.5 µM | [7] 23.8 µM | [8] 30.8 µM | [9] 84.2 µM | [10] 28.6 µM
inactive: [4] | [6]

CCOC(=O)c1ccc(C2CCC(NC[C@H](O)COc3ccc(O)c(NS(C)(=O)=O)c3)CC2)cc1 (stereo not given in full)
active: [3] 32.3 µM | [4] 90.2 µM | [5] 27.5 µM | [6] 86.9 µM | [7] 28.1 µM | [8] 26.2 µM | [10] 25 µM
inactive: [1] | [2] | [9]

Cc1ccc(C)c(O)c1
inactive: all assays above

O=C(O)c1cccc(N(Cc2cccnc2)c2ccc(OC(F)F)c(OC(F)F)c2)c1
active: [3] 43.6 µM | [5] 10.4 µM | [6] 0.0349 µM | [7] 13.3 µM | [8] 5.63 µM | [10] 23.5 µM
inactive: [1] | [2] | [4] | [9]

O=C1CCC(N2C(=O)c3ccccc3C2=O)C(=O)N1 (stereo not given)
inactive: all assays above

Cc1[nH]cnc1C[C@H]1CCc2c(C)c3ccccc3n2C1=O
active: [1] 146 µM | [3] 55.7 µM | [8] 97 µM | [9] 69.7 µM | [10] 24.5 µM
inactive: [2] | [4] | [5] | [6] | [7]

C1=CCCC=CCCC=CCC1
inactive: all assays above

Cc1ccc(O)cc1
inactive: all assays above

On1ccccc1=S
active: [8] 19.6 µM | [9] 8.36 µM | [10] 5.34 µM
inactive: all other assays above

CCCCCCc1ccc(O)cc1O
active: [1] 89.8 µM | [3] 103 µM | [5] 95.4 µM | [6] 46.1 µM | [7] 125 µM | [8] 104 µM | [10] 71.5 µM
inactive: [2] | [4] | [9]

CC(C)CCCCCCCOC(=O)CCCCC(=O)OCCCCCCCC(C)C
inactive: all assays above

CCN(C(=O)c1cc(C)cc(OC[C@H](C)Nc2ccncc2)c1)C(C)C
inactive: all assays above

Fc1ccccc1[C@@H](F)COC1CCC(Nc2ncnc3[nH]ncc23)CC1 (stereo not given in full)
active: [1] 62.3 µM | [3] 52.4 µM | [4] 78.4 µM | [9] 50.1 µM | [10] 59 µM
inactive: [2] | [5] | [6] | [7] | [8]

CC1=CC(=O)CC(C)(C)C1
inactive: all assays above

O=C(CCCCCCCCc1cccnc1)N1CCC(C=C(c2ccccc2)c2ccccc2)CC1
inactive: all assays above

CCCCCCCCO
inactive: all assays above

O=C(NS(=O)(=O)/C=C/c1ccccc1)c1ccc(F)cc1Cl
inactive: all assays above

CN(C)c1ccc(Cc2ccc(N(C)C)cc2)cc1
active: [6] 55.9 µM | [9] 50.8 µM | [10] 45.2 µM
inactive: all other assays above

CC(C)CCCCCCOC(=O)c1ccc(C(=O)OCCCCCCC(C)C)c(C(=O)OCCCCCCC(C)C)c1
inactive: all assays above

CC(=O)c1ccc2c(c1)[C@H](NC(=O)c1ccc(F)cc1)[C@@H](O)C(C)(C)O2
inactive: all assays above
